What all share (assay): HT-SELEX; high values mean tight binding
Holding throughout (conditions): protein: recombinant; vector His6-GST; dsDNA, one strand shown

For experiment [1], the target named is T1, SALL4 ZFC4 WT (HT-SELEX) (Mus musculus, UniProt Q8BX22 870-940).
T1 sequence: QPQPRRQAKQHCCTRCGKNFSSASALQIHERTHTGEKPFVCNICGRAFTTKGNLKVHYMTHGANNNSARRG
In outline:
(§1)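 Each canonical k-mer's binding signal is its read fraction expressed as fold change over the initial random library. Reads came from MiSeq sequencing, scanned for 6-mers, after up to 6 triplicate cycles in which purified recombinant mouse SALL4 zinc finger cluster 4 (residues 870–940, 1 µg) bound library DNA (1.5 µg first cycle, 200 ng later) in 100 µl of 10 mM Tris–HCl pH 7.5, 50 mM NaCl, poly(dI-dC), DTT for 10 min at room temperature. Complexes were then Ni2+ bead-captured, washed, PCR-amplified and reselected.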

Experiment [2] deals with T2, SALL4 ZFC4 R900W (HT-SELEX) (Mus musculus, UniProt Q8BX22 870-940, R900W).
T2 sequence: T1 sequence with R31W
In short, it runs like this: as §1

Experiment [3] addresses T3, SALL4 ZFC4 G921D (HT-SELEX) (Mus musculus, UniProt Q8BX22 870-940, G921D).
T3 sequence: T1 sequence with G52D
In short, it runs like this:
as §1

Numbering of substitutions follows the chain as printed.

For the sequence CGATTC, the binding signal in experiment [1] came to 0.682 ± 0.0336 fold-change vs cycle 0; in experiment [2] it was 0.738 ± 0.0472 fold-change vs cycle 0; in experiment [3], 0.84 ± 0.0386 fold-change vs cycle 0.

For CAAGAG, the binding signal in experiment [1] came out at 0.839 ± 0.0412 fold-change vs cycle 0; in experiment [2], 1.03 ± 0.0313 fold-change vs cycle 0; in experiment [3], 1.015 ± 0.00973 fold-change vs cycle 0.

On to CAAGAA, for which the binding signal came out at 1.26 ± 0.0324 fold-change vs cycle 0 in experiment [1], 1.43 ± 0.0703 fold-change vs cycle 0 in experiment [2] and 1.35 ± 0.104 fold-change vs cycle 0 in experiment [3].

On to AGCACT, for which the binding signal in experiment [1] is 0.65 ± 0.0278 fold-change vs cycle 0; in experiment [2] it was 0.746 ± 0.0409 fold-change vs cycle 0; in experiment [3] it was 0.859 ± 0.0159 fold-change vs cycle 0.

AAAAAT: the binding signal in experiment [1] was 3.83 ± 0.465 fold-change vs cycle 0; in experiment [2], 2.16 ± 0.197 fold-change vs cycle 0; in experiment [3] it was 1.9 ± 0.223 fold-change vs cycle 0.

As to GGAAAA, the binding signal in experiment [1] stood at 1.11 ± 0.0508 fold-change vs cycle 0; in experiment [2], 1.13 ± 0.0572 fold-change vs cycle 0; in experiment [3], 1.12 ± 0.0269 fold-change vs cycle 0.

For the sequence CTCCAA, the binding signal is 0.746 ± 0.0518 fold-change vs cycle 0 in experiment [1], 0.878 ± 0.04 fold-change vs cycle 0 in experiment [2] and 0.924 ± 0.0231 fold-change vs cycle 0 in experiment [3].

GGACAA: the binding signal in experiment [1] is 0.637 ± 0.0222 fold-change vs cycle 0; in experiment [2], 0.742 ± 0.00957 fold-change vs cycle 0; in experiment [3], 0.828 ± 0.043 fold-change vs cycle 0.

As to GACCGA, the binding signal in experiment [1] was 0.327 ± 0.0131 fold-change vs cycle 0; in experiment [2], 0.4 ± 0.0327 fold-change vs cycle 0; in experiment [3] it was 0.52 ± 0.0745 fold-change vs cycle 0.

As to CATTGG, the results for the binding signal in experiment [1], in experiment [2] and in experiment [3] were 0.754 ± 0.0443 fold-change vs cycle 0, 0.867 ± 0.0514 fold-change vs cycle 0 and 0.924 ± 0.0186 fold-change vs cycle 0, respectively.

For the sequence GCAGGA, the binding signal was 0.338 ± 0.0276 fold-change vs cycle 0 in experiment [1], 0.413 ± 0.0223 fold-change vs cycle 0 in experiment [2] and 0.489 ± 0.0596 fold-change vs cycle 0 in experiment [3].

With GACTAA, the values for the binding signal in experiment [1], in experiment [2] and in experiment [3] were 1.21 ± 0.0577 fold-change vs cycle 0, 1.39 ± 0.093 fold-change vs cycle 0 and 1.3 ± 0.0798 fold-change vs cycle 0, respectively.

Consider AAGACA, for which the results for the binding signal in experiment [1], in experiment [2] and in experiment [3] were 1.28 ± 0.0466 fold-change vs cycle 0, 1.42 ± 0.0793 fold-change vs cycle 0 and 1.35 ± 0.0674 fold-change vs cycle 0, respectively.

With ATTTAA, the binding signal came to 3.2 ± 0.134 fold-change vs cycle 0 in experiment [1], 2.48 ± 0.146 fold-change vs cycle 0 in experiment [2] and 2.15 ± 0.212 fold-change vs cycle 0 in experiment [3].

With CAAACC, the results for the binding signal in experiment [1], in experiment [2] and in experiment [3] were 0.669 ± 0.0487 fold-change vs cycle 0, 0.765 ± 0.014 fold-change vs cycle 0 and 0.864 ± 0.0462 fold-change vs cycle 0, respectively.

On to CTAATC, for which the binding signal in experiment [1] came out at 1.38 ± 0.0603 fold-change vs cycle 0; in experiment [2] it was 1.55 ± 0.0541 fold-change vs cycle 0; in experiment [3] it was 1.43 ± 0.0842 fold-change vs cycle 0.

Turning to AACATC, the binding signal in experiment [1] came out at 1.26 ± 0.068 fold-change vs cycle 0; in experiment [2], 1.37 ± 0.098 fold-change vs cycle 0; in experiment [3], 1.34 ± 0.101 fold-change vs cycle 0.

As for AATAAA, the binding signal in experiment [1] was determined as 3.71 ± 0.274 fold-change vs cycle 0; in experiment [2], 2.68 ± 0.197 fold-change vs cycle 0; in experiment [3], 2.21 ± 0.297 fold-change vs cycle 0.

In the case of CATTCG, the binding signal was 0.667 ± 0.027 fold-change vs cycle 0 in experiment [1], 0.769 ± 0.0521 fold-change vs cycle 0 in experiment [2] and 0.847 ± 0.0186 fold-change vs cycle 0 in experiment [3].

For the sequence ATATGA, the results for the binding signal in experiment [1], in experiment [2] and in experiment [3] were 3.11 ± 0.303 fold-change vs cycle 0, 2.07 ± 0.156 fold-change vs cycle 0 and 1.85 ± 0.196 fold-change vs cycle 0, respectively.

Regarding CCAAAG, the binding signal was determined as 0.69 ± 0.0265 fold-change vs cycle 0 in experiment [1], 0.801 ± 0.0292 fold-change vs cycle 0 in experiment [2] and 0.848 ± 0.0204 fold-change vs cycle 0 in experiment [3].

As for ATATCG, the results for the binding signal in experiment [1], in experiment [2] and in experiment [3] were 1.31 ± 0.0501 fold-change vs cycle 0, 1.15 ± 0.0369 fold-change vs cycle 0 and 1.194 ± 0.00992 fold-change vs cycle 0, respectively.

As for ATAGAG, the figures for the binding signal in experiment [1], in experiment [2] and in experiment [3] were 1.4 ± 0.0362 fold-change vs cycle 0, 1.43 ± 0.0403 fold-change vs cycle 0 and 1.38 ± 0.0574 fold-change vs cycle 0, respectively.

AGTTTC: the figures for the binding signal in experiment [1], in experiment [2] and in experiment [3] were 1.25 ± 0.0447 fold-change vs cycle 0, 1.33 ± 0.0345 fold-change vs cycle 0 and 1.3 ± 0.112 fold-change vs cycle 0, respectively.

For the sequence ATACTG, the results for the binding signal in experiment [1], in experiment [2] and in experiment [3] were 1.31 ± 0.0361 fold-change vs cycle 0, 1.4 ± 0.0644 fold-change vs cycle 0 and 1.36 ± 0.0801 fold-change vs cycle 0, respectively.

In the case of CATCCC, the binding signal in experiment [1] stood at 0.525 ± 0.0193 fold-change vs cycle 0; in experiment [2], 0.59 ± 0.0178 fold-change vs cycle 0; in experiment [3] it was 0.652 ± 0.049 fold-change vs cycle 0.

As to ATAGAA, the binding signal in experiment [1] was found to be 2.33 ± 0.17 fold-change vs cycle 0; in experiment [2], 2.13 ± 0.133 fold-change vs cycle 0; in experiment [3] it was 1.83 ± 0.226 fold-change vs cycle 0.

In the case of GCTAAC, the binding signal in experiment [1] came to 0.704 ± 0.0424 fold-change vs cycle 0; in experiment [2], 0.792 ± 0.0586 fold-change vs cycle 0; in experiment [3], 0.89 ± 0.0355 fold-change vs cycle 0.

On to GATTAC, for which the binding signal in experiment [1] stood at 1.43 ± 0.106 fold-change vs cycle 0; in experiment [2], 1.54 ± 0.0979 fold-change vs cycle 0; in experiment [3] it was 1.45 ± 0.0912 fold-change vs cycle 0.

In the case of GGAACC, the binding signal in experiment [1] was found to be 0.444 ± 0.034 fold-change vs cycle 0; in experiment [2], 0.539 ± 0.0289 fold-change vs cycle 0; in experiment [3], 0.622 ± 0.0467 fold-change vs cycle 0.
